Bim-Mcl-1: inhibitors of Bim peptide binding to Mcl-1, primary screen, biochemical, bead-based flow cytometry, multiplex | Induced myeloid leukemia cell differentiation protein Mcl-1 (Homo sapiens), Q07820 | inhibition, % at 10 µM | Bim peptide-Mcl-1 binding | actives 0.1% (n = 190,000); in the data active = inhibition above about 40%
BCLXL inh: inhibitors of human Bcl-xL, primary screen, biochemical, fluorescence polarization, HTS; Bcl-2-like protein 1 (Homo sapiens), Q07817; GST-Bcl-xL / FITC-Bim BH3 peptide fluorescence polarization; inhibition, % at 10.9 µM; actives 0.7% (n = 320,000); AID 2129, 2009;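 active = inhibition above the mean of all tested compounds plus 3 SD, cutoff set per campaign, cut at about 30% in these data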;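 also: inhibitors lower millipolarization by displacing the labeled peptide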
Target sequence (Q07817 whole entry, looked up): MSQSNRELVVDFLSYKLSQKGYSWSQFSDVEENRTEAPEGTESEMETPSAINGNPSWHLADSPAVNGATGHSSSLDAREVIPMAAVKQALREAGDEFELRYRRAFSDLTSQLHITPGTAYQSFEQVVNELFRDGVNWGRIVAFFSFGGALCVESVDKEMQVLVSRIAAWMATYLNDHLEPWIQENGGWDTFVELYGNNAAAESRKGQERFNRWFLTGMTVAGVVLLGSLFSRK
GLD-1 TGE inh: GLD-1/TGE RNA complex disruptors, primary screen, biochemical, fluorescence polarization | inhibition, % at 5.96 µM | actives 0.44% (n = 320,000) | AID 2280, 2010 | purified GLD-1 + fluorescein TGE RNA;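 active = percent inhibition above a per-plate cutoff, the plate mean of test compounds plus 3 SD, cut at about 30% in these data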
Mcl1-Noxa inh: Mcl-1/Noxa binding inhibitors, primary screen, biochemical, TR-FRET, 1536-well. inhibition, % at 21.7 µM. actives 1.5% (n = 220,000). TR-FRET Mcl-1/Noxa peptide binding, 2 h;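 active = compounds that cut the protein-peptide binding signal by more than 50% relative to plate controls in a single-dose test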;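 also: His-tagged Mcl-1 with rhodamine Noxa BH3 peptide and terbium anti-His antibody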
MCL1 BIM primary: inhibitors of MCL1 binding to BIM-BH3, primary screen, biochemical, fluorescence polarization; AID 2057, 2009; GST-MCL1 / FITC-Bim-BH3 fluorescence polarization; inhibition, % at 10.9 µM; Induced myeloid leukemia cell differentiation protein Mcl-1 (Homo sapiens), Q07820; actives 0.68% (n = 320,000);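 active = inhibition above the mean inhibition of all tested compounds plus 3 SD, set per campaign, cut at about 40% in these data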;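 also: higher means more loss of mP so more displacement of Bim peptide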
Mcl1 Bid PPI: Mcl-1/Bid binding inhibitors, primary screen, biochemical, TR-FRET, 1536-well; Induced myeloid leukemia cell differentiation protein Mcl-1 (Homo sapiens), Q07820; TR-FRET Mcl-1/Bid-Dy647 peptide binding; inhibition, % at 21.7 µM; actives 0.97% (n = 220,000);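 active = compounds that cut the binding signal by more than half at the single screening dose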;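 also: His-tagged Mcl-1 with europium anti-His antibody binding Bid BH3 peptide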
Numbers stand for hits; - = inactive; . = no result given. An excerpt weighted towards active compounds, which were near 2.3% of everything screened.

SMILES	Bim-Mcl-1	BCLXL inh	GLD-1 TGE inh	Mcl1-Noxa inh	MCL1 BIM primary	Mcl1 Bid PPI
CC(C)c1nnc(NC(=O)CSc2ncn[nH]2)s1	-	-	-	53	-	-
CCC(CC)C(=O)N1CC(=O)Nc2ccc(F)cc2C1c1ccc(F)cc1 (centres undefined)	.	-	-	.	-	.
CN(CCc1ccccn1)C(=S)Nc1ccc(Cl)cc1Cl	-	-	-	-	-	-
COc1cc(OC)cc(C(=O)N(CCCN2C(=O)c3cccc4cccc(c34)C2=O)c2cccc(OC)c2)c1	-	-	-	-	-	84
CCN(CC)c1ccc(NC(=O)CCCOc2cccc(C)c2)cc1	-	.	.	77.0	.	-
Cc1ccc(C(=O)NC2CCN(S(=O)(=O)c3ccc(F)cc3)CC2)cc1	.	-	-	.	-	.
Cc1cccn2c(=O)c3cc(C(=O)NCc4ccco4)c(=N)n(C4CCCCC4)c3nc12	.	-	-	.	-	.
COc1ccc(-c2csc(NC(=O)CSc3nc(C)cs3)n2)cc1	-	-	-	-	-	-
COc1ccc(C(=O)c2sc3nc(C)cc(-c4cccs4)c3c2N)cc1	-	.	.	-	.	-
CSc1nc2ccc3nc(NC(=O)c4cccs4)sc3c2s1	-	-	-	-	-	66
COc1ccc(C)cc1N(C(=O)c1ccc(F)cc1)c1nc2ccccc2s1	-	-	-	-	-	59
CC(=O)Nc1ccc(NC(=O)c2ccccc2N(Cc2ccccc2)S(C)(=O)=O)cc1	.	-	-	.	-	.
O=C(Nc1ccc2oc(-c3cccnc3)nc2c1)c1ccc2c(c1)OCCO2	-	-	-	53	-	-
C=CCN(c1ccc(Br)cc1C(=O)OC)S(C)(=O)=O	.	47	-	.	-	.
O=C(/C=C/c1ccc(Br)cc1)NC(=S)Nc1ccc(S(=O)(=O)Nc2nccs2)cc1	-	-	-	52	-	58
O=C(/C=C\Nc1ccc(S(=O)(=O)Nc2ncccn2)cc1)c1cccc2ccccc12	.	-	-	-	-	96
COC(=O)CCC(=O)OC1(C)C(=O)C=C2C=C(C3CC3)N(c3cccc(C#N)c3)C=C2C1=O (centres undefined)	.	47	-	-	43	-
CCOC(=O)C(=Nc1ccc(Cl)cc1)NO	-	-	-	-	-	-
COc1cc(/C=C(/C#N)c2nc3ccccc3[nH]2)ccc1OCC(=O)Nc1ccccc1C	-	-	-	-	-	67.4
Cc1ccc(-n2c(SCC(=O)N/N=C/c3c(C)nn(-c4ccccc4)c3C)nc3ccccc3c2=O)cc1	-	-	-	-	-	53
Cc1ccc2nc(N3CCC(C(=O)O)CC3)nc(-c3ccccc3)c2c1	-	-	-	-	-	-
O=C(NCC(=O)N1CCN(c2ncccn2)CC1)c1ccc(F)cc1	.	-	-	.	-	.
CC(=O)Oc1cccc(N2C(=O)c3cccc4c([N+](=O)[O-])ccc(c34)C2=O)c1	.	-	-	.	-	.
COc1ccc(Br)c2oc(S)cc(=O)c12	-	-	-	64	-	-
Cc1ccc(/C=N/NC(=O)C(C)Oc2cccc3ccccc23)o1 (centres undefined)	.	-	-	.	-	.
SMILES	Bim-Mcl-1	BCLXL inh	GLD-1 TGE inh	Mcl1-Noxa inh	MCL1 BIM primary	Mcl1 Bid PPI
CCS(=O)(=O)N1CCN(C(C)CCc2ccccc2)CC1 (centres undefined)	-	-	-	91	-	77
COc1cccc(C(=O)NC2C(=O)N3C(C(=O)O)=C(COC(C)=O)CSC23)c1 (centres undefined)	.	-	-	.	-	.
FC(F)(F)c1nc(=S)c2ccccc2[nH]1	86.0	.	.	-	.	-
CCOc1cc2[nH]c(=S)n(Cc3ccc(C(=O)NCC(OC)OC)cc3)c(=O)c2cc1OCC	-	-	-	-	-	-
O=C(N/N=C/c1cccc(F)c1)c1c(O)c2ccccc2[nH]c1=O	-	-	-	64.2	-	50.7
Cc1c([N+](=O)[O-])c(C(=O)Nc2ccc3c(c2)OCCO3)nn1C	-	-	-	-	-	73
O=C(NCc1nnc(SCC(=O)N2CCOCC2)o1)c1c(F)cccc1Cl	-	-	-	-	-	77

Source: PubChem (several laboratories)
